From PubChem BioAssay (EPA / NIEHS)
The source made the active and inactive calls. How the source made its calls: active means hit-call score of the fitted dose curve at least 0.9, where 1 is the maximum; inactive means score below 0.9.

Assays:
Conditions in all cases: mRNA level, 48 h; actives raise or lower the signal
CYP2C9 (gene 1559) = assay: LTEA_HepaRG_CYP2C9: Life Technologies and Expression Analysis (LTEA) Assay for CYP2C9 using HepaRG (AID 2283484)
Procedure, shortened: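 HepaRG, 48 h dosing, 8-pt half-log series, top 100 uM, 0.5% DMSO vehicle. Read-out: CYP2C9 transcript by TaqMan qRT-PCR, housekeeping-normalized (ACTB/GAPDH/POLR2A). Gain or loss fitted vs DMSO baseline.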

CYP2E1 (gene 1571) = assay: LTEA_HepaRG_CYP2E1: Life Technologies and Expression Analysis (LTEA) Assay for CYP2E1 using HepaRG (AID 2283485)
Procedure, shortened: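 CYP2E1 transcript was measured by TaqMan qRT-PCR in human HepaRG cultures after 48 h chemical exposure (top 100 uM, half-log steps, 0.5% DMSO vehicle). Housekeeping-gene normalization; gain or loss fitted relative to DMSO baseline.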

CYP4A11 (gene 1579) = assay: LTEA_HepaRG_CYP4A11: Life Technologies and Expression Analysis (LTEA) Assay for CYP4A11 using HepaRG (AID 2283486)
Procedure, shortened: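 HepaRG, 48 h chem exposure, 8 conc (100 uM top, half-log), 0.5% DMSO vehicle; qRT-PCR readout, housekeeping-gene normalized; bidirectional curve fit vs DMSO baseline.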

[1] = read-out: Cytochrome P450 3A4 (Homo sapiens) (UniProt P08684); assay: LTEA_HepaRG_CYP3A4: Life Technologies and Expression Analysis (LTEA) Assay for CYP3A4 using HepaRG (AID 2283487)
Procedure, shortened: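 Differentiated HepaRG cells, plated 48 h, then dosed 48 h in serum-free induction medium with 0.5% DMSO, 8 half-log concentrations up to 100 uM, duplicate. CYP3A4 mRNA by qRT-PCR, normalized to ACTB/GAPDH/POLR2A; bidirectional fit versus DMSO.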

[2] = read-out: DNA damage-inducible transcript 3 (DDIT3), DDIT3 (gene 1649); assay: LTEA_HepaRG_DDIT3: Life Technologies and Expression Analysis (LTEA) Assay for DNA damage-inducible transcript 3 (DDIT3) using HepaRG (AID 2283488)
Procedure, shortened: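 qRT-PCR readout (Fluidigm TaqMan), housekeeping-normalized to ACTB, GAPDH, POLR2A. HepaRG cells, 48 h exposure, 8-point half-log series from 100 uM in 0.5% DMSO, duplicates. Gain or loss of signal fitted against DMSO baseline.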

[3] = read-out: Pro-epidermal growth factor (Homo sapiens) (UniProt P01133); assay: LTEA_HepaRG_EGF: Life Technologies and Expression Analysis (LTEA) Assay for Epidermal growth factor (EGF) using HepaRG (AID 2283489)
Procedure, shortened: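 HepaRG, 48 h dosing, 100 uM top, half-log x8, 0.5% DMSO. Readout: TaqMan qRT-PCR (Fluidigm array), housekeeping-normalized. Gain or loss of signal fit vs DMSO.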

[4] = read-out: Early growth response protein 1 (EGR1) transcription factor, EGR1 (gene 1958); assay: LTEA_HepaRG_EGR1: Life Technologies and Expression Analysis (LTEA) Assay for Early growth response protein 1 (EGR1) transcription factor using HepaRG (AID 2283490)
Procedure, shortened: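 HepaRG, 48 h exposure, 8-pt half-log series from 100 uM, 0.5% DMSO vehicle; EGR1 transcript by TaqMan qRT-PCR (Fluidigm array), housekeeping-normalized; bidirectional fit relative to DMSO baseline.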

[5] = read-out: Ezrin (EZR), EZR (gene 7430); assay: LTEA_HepaRG_EZR: Life Technologies and Expression Analysis (LTEA) Assay for Ezrin (EZR) using HepaRG (AID 2283491)
Procedure, shortened: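 EZR transcript levels came from Fluidigm qRT-PCR and were normalized to three housekeeping genes after 48 h chemical exposure of HepaRG cells. Dosing used an 8-point half-log series with a 100 uM top concentration in 0.5% DMSO, tested in duplicate; both directions were fitted versus vehicle.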

[6] = read-out: Cytochrome P450 3A7 (Homo sapiens) (UniProt P24462); assay: LTEA_HepaRG_CYP3A7: Life Technologies and Expression Analysis (LTEA) Assay for CYP3A7 using HepaRG (AID 2283492)
Procedure, shortened: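 Human HepaRG liver cells, 48 h post-plating, switched to serum-free induction medium and exposed in duplicate for 48 h. Dosing: 100 uM top, half-log dilutions, 8 points, 0.5% DMSO vehicle. Read-out: CYP3A7 mRNA, gain or loss fitted against DMSO baseline.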

[7] = read-out: Fatty Acid-Binding Protein 1 (FABP1), FABP1 (gene 2168); assay: LTEA_HepaRG_FABP1: Life Technologies and Expression Analysis (LTEA) Assay for Fatty Acid-Binding Protein 1 (FABP1) using HepaRG (AID 2283494)
Procedure, shortened: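 qRT-PCR readout of FABP1 transcript (normalized to three housekeeping genes) after 48 h chemical exposure of HepaRG cells; eight concentrations, half-log steps, max 100 uM, 0.5% DMSO vehicle; gain or loss fitted relative to DMSO baseline.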

[8] = read-out: Cytochrome P450 4A22 (Homo sapiens) (UniProt Q5TCH4); assay: LTEA_HepaRG_CYP4A22: Life Technologies and Expression Analysis (LTEA) Assay for Cytochrome P450 4A22 (CYP4A22) using HepaRG (AID 2283495)
Procedure, shortened: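 Readout is CYP4A22 transcript induction or loss, quantified by qRT-PCR and normalized to ACTB, GAPDH and POLR2A. Human HepaRG cells receive test chemicals for 48 h at eight half-log concentrations from 100 uM in 0.5% DMSO.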

[9] = read-out: Cytochrome P450 7A1 (Homo sapiens) (UniProt P22680); assay: LTEA_HepaRG_CYP7A1: Life Technologies and Expression Analysis (LTEA) Assay for Cytochrome P450 7A1 (CYP7A1) using HepaRG (AID 2283496)
Procedure, shortened: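 Using 0.5% DMSO as vehicle and baseline, chemicals were tested in duplicate over an 8-point range from 100 uM on HepaRG cells for 48 h; qRT-PCR signals were normalised to ACTB, GAPDH and POLR2A.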

[10] = read-out: Glutathione S-Transferase (GSTA2), GSTA2 (gene 2939); assay: LTEA_HepaRG_GSTA2: Life Technologies and Expression Analysis (LTEA) Assay for Glutathione S-Transferase (GSTA2) using HepaRG (AID 2283497)
Procedure, shortened: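 qRT-PCR readout of GSTA2 transcript, normalized to three housekeeping genes, fitted bidirectionally against 0.5% DMSO baseline. Differentiated HepaRG cells received compound for 48 h at 8 concentrations (top 100 uM, half-log steps).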

[11] = read-out: growth arrest and DNA damage 45 (GADD45G), GADD45G (gene 10912); assay: LTEA_HepaRG_GADD45G: Life Technologies and Expression Analysis (LTEA) Assay for growth arrest and DNA damage 45 (GADD45G) using HepaRG (AID 2283499)
Procedure, shortened: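 Gain or loss of GADD45G mRNA, quantified by TaqMan qRT-PCR against three housekeeping genes, is fitted in both directions relative to 0.5% DMSO. Human HepaRG cultures receive test chemical for 48 h at up to 100 uM.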

[12] = read-out: Glutamate-cysteine ligase regulatory (GCLM), GCLM (gene 2730); assay: LTEA_HepaRG_GCLM: Life Technologies and Expression Analysis (LTEA) Assay for Glutamate-cysteine ligase regulatory (GCLM) using HepaRG (AID 2283500)
Procedure, shortened: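 HepaRG, 48 h dosing, 100 uM top, half-log x8, 0.5% DMSO vehicle. Readout: GCLM mRNA by TaqMan qRT-PCR, housekeeping-normalized (ACTB/GAPDH/POLR2A). Curves fit bidirectionally vs DMSO baseline.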

[13] = read-out: Glutathione S-transferase M3 (GSTM3), GSTM3 (gene 2947); assay: LTEA_HepaRG_GSTM3: Life Technologies and Expression Analysis (LTEA) Assay for Glutathione S-transferase M3 (GSTM3) using HepaRG (AID 2283501)
Procedure, shortened: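 HepaRG, plated 48 h, then serum-free induction medium; test chemical 48 h, duplicate; 100 uM top, half-log x8, 0.5% DMSO. Read-out: GSTM3 mRNA (TaqMan qRT-PCR, Fluidigm array). Bidirectional fit vs DMSO.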

[14] = read-out: Heat shock 70 kDa protein 1 (HSPA1A), gene 3303; assay: LTEA_HepaRG_HSPA1A: Life Technologies and Expression Analysis (LTEA) Assay for Heat shock 70 kDa protein 1 (HSPA1A) using HepaRG (AID 2283502)
Procedure, shortened: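 HepaRG, 48 h exposure, 8-pt half-log CRC from 100 uM in 0.5% DMSO, duplicates. Readout: TaqMan qRT-PCR of HSPA1A mRNA, housekeeping-normalized (ACTB/GAPDH/POLR2A). Bidirectional fit vs 0.5% DMSO baseline.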

[15] = read-out: Hypoxia-inducible factor 1-alpha (Homo sapiens) (UniProt Q16665); assay: LTEA_HepaRG_HIF1A: Life Technologies and Expression Analysis (LTEA) Assay for Hypoxia-inducible factor 1 (HIF1A) Trancription factor using HepaRG (AID 2283503)
Procedure, shortened: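 Gain- or loss-of-signal HIF1A mRNA changes are fitted against a DMSO baseline. HepaRG cultures receive eight concentrations, highest 100 uM, for 48 h in serum-free induction medium with 0.5% DMSO.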

Measured: AC50

Chain of Cytochrome P450 3A4 (Homo sapiens) (P08684 whole entry, looked up): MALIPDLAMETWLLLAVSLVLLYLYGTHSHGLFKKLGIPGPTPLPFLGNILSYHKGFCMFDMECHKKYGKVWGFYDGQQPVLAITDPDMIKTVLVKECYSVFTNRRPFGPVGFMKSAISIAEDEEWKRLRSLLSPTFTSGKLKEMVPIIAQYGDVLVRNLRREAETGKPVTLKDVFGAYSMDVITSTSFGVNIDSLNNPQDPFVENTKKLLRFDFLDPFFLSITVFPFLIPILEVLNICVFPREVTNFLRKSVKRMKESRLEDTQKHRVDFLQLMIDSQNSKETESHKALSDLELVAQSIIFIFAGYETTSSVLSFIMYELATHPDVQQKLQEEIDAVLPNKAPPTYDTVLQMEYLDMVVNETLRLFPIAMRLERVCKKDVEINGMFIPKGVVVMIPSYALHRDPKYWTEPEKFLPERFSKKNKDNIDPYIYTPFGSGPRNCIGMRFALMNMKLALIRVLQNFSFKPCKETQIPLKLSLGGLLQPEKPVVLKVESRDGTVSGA
Chain of Cytochrome P450 3A7 (Homo sapiens) (P24462 whole entry, looked up): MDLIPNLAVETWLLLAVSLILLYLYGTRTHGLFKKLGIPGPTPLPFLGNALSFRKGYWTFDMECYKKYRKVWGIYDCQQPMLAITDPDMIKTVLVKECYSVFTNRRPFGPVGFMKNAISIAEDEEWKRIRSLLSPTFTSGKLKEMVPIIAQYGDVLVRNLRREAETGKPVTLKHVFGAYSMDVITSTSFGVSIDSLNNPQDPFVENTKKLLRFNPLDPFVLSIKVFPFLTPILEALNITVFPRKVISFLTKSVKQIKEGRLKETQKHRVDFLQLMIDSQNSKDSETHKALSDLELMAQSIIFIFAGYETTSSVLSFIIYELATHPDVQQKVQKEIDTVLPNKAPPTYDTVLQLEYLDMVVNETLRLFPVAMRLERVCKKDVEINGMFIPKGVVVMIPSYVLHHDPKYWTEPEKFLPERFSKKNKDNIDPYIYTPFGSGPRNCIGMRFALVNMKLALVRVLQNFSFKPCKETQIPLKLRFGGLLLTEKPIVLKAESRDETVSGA
Chain of Hypoxia-inducible factor 1-alpha (Homo sapiens) (Q16665 whole entry, looked up): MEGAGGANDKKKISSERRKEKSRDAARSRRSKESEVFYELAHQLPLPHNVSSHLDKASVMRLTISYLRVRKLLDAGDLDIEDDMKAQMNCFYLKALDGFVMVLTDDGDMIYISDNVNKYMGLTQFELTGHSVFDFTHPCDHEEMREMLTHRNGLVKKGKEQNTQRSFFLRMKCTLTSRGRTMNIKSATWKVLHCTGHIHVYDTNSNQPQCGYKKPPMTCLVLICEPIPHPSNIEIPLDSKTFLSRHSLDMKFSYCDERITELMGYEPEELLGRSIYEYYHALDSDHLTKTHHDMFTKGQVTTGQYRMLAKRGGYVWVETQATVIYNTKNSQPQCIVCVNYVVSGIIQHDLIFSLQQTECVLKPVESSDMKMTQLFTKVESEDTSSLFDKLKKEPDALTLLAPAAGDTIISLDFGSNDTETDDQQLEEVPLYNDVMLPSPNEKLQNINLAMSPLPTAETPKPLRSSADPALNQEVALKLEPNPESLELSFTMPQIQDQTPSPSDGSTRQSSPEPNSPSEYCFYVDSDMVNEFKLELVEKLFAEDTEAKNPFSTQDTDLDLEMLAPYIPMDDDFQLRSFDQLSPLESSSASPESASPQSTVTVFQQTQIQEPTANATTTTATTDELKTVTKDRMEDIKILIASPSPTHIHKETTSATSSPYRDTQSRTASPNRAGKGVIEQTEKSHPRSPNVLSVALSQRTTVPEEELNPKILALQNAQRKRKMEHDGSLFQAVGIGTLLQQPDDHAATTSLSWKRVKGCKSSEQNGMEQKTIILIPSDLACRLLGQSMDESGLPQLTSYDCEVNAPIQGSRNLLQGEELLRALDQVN

OB(O)O
inactive: all assays above

C#CCOC(=O)[C@@H](C)Oc1ccc(Oc2ncc(Cl)cc2F)cc1
active: CYP4A11 (gene 1579) 19 µM | [6] 50 µM | [7] 64.4 µM | [8] 13.2 µM
inactive: all other assays above

CCCCOCCOCCOCc1cc2c(cc1CCC)OCO2
active: CYP2C9 (gene 1559) 3.39 µM | CYP2E1 (gene 1571) 14 µM | [11] 4.83 µM | [14] 7.35 µM
not listed: [1] | [6]
inactive: all other assays above

CCCN(CCC)c1c([N+](=O)[O-])cc(C(F)(F)F)c(N)c1[N+](=O)[O-]
active: CYP2E1 (gene 1571) 16.2 µM | CYP4A11 (gene 1579) 28.9 µM | [1] 7.3 µM | [3] 21.2 µM | [7] 24.9 µM | [8] 22 µM | [9] 36.6 µM | [12] 28.6 µM | [14] 50 µM
inactive: all other assays above

CCN(Cc1c(F)cccc1Cl)c1c([N+](=O)[O-])cc(C(F)(F)F)cc1[N+](=O)[O-]
active: CYP2E1 (gene 1571) 40.9 µM | CYP4A11 (gene 1579) 36.3 µM | [1] 8.01 µM | [3] 14 µM | [7] 38.7 µM | [9] 50 µM | [10] 11.7 µM | [12] 50 µM | [14] 50 µM
inactive: all other assays above

CC1(C)C(C=C(Cl)Cl)C1C(=O)OCc1cccc(Oc2ccccc2)c1 (stereo unspecified)
active: CYP2E1 (gene 1571) 26.2 µM | [1] 22.6 µM | [6] 18.3 µM
inactive: all other assays above
